Laboratory results as given in PubChem BioAssay.
Active and inactive are the calls of the source. Unless noted, the rule behind the calls is not given here.

Experiments:
[1] = circadian clock period modulators, cell-based, LOPAC library, luminescence reporter (AID 2774); conditions: circadian reporter cells, at 7 µM, actives lie on both sides;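 note: values are relative to mean of DMSO wells on each plate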
[2] = test system: Hepatitis C virus NS3 helicase; experiment: HCV NS3 helicase inhibitors, primary screen, biochemical, fluorescence polarization, LOPAC1280 library (AID 687035; in the data active = inhibition above about 37%); conditions: Purified HCV NS3 helicase, Cy5-dT15 ssDNA binding fluorescence polarization; stronger effect = higher value; concentration not given here
[3] = Cy5 fluorescence quenching or enhancement artefacts, artefact control for HCV NS3 helicase inhibitor project, biochemical, LOPAC1280 (AID 687037); conditions: Cy5-DNA-NS3h complex fluorescence interference counterscreen
[4] = sensitizers of A549 cells to miR-34 induction, primary screen, imaging, A549 dox-inducible miR-34, nuclei and caspase counts (AID 1347080;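 active = compounds whose cell count with miR-34 switched on is under 0.7 times the count with it off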); conditions: A549 miR-34 inducible, Hoechst nuclei count, 48 h
[5] = phospholipid biosynthesis inhibitors in animal cells, primary screen, cell-based, LOPAC library, screen 4 (AID 1347384); conditions: phospholipid biosynthesis inhibition screen, at 10 µM
[6] = viability rescue of complex I mutant cybrids, primary screen, cell-based, galactose medium, ATP luminescence (AID 1645843;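 active = z-score of at least 1.8 in each of two replicates, scored against plate mean and spread of sample wells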;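 note: positive z means more ATP and so rescue of galactose-driven cybrid death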); conditions: complex I mutant cybrid cells, 72 h, stronger effect = higher value
[7] = stronger effect = lower value, cell number ratio, induced over uninduced
[8] = measured here: relative caspase fold change +Dox/-Dox
[9] = measured here: total cells with miR-34 induction, stronger effect = lower value
[10] = measured here: total cells without miR-34 induction

| SMILES | period change [1] | inhibition [2] | fluorescence ratio (interference) [3] | fold change [4, 7] | fold change [4, 8] | cell count [4, 9] | cell count [4, 10] | outcome [5] | z-score [6] |
| --- | --- | --- | --- | --- | --- | --- | --- | --- | --- |
| CCCC[C@@]1(C2CCCC2)Cc2cc(OCC(=O)O)c(Cl)c(Cl)c2C1=O | -0.06 h (inactive) | 0% (inactive) | 1 (inactive) | 0.958 (inactive) | 1.45 | 8870 | 9260 | inactive | 2.93 (active) |
| CC1(C)CCC=[N+]1[O-] | -0.065 h (inactive) | -2% (inactive) | 1 (inactive) | 0.955 (inactive) | 0.876 | 9650 | 10100 | inactive | 0.285 (inactive) |
| NO | -0.195 h (inactive) | 1% (inactive) | 1 (inactive) | 1.15 (inactive) | 1.06 | 10000 | 8720 | inactive | 0.49 (inactive) |
| O=C(O)Cc1ccc(O)c(O)c1 | -0.08 h (inactive) | -1% (inactive) | 1 (inactive) | 0.965 (inactive) | 1.22 | 9890 | 10200 | inactive | -0.87 (inactive) |
| CN(C)C(N)=NCCC[C@H](N)C(=O)O | -0.14 h (inactive) | -2% (inactive) | 1 (inactive) | 0.963 (inactive) | 1.27 | 9830 | 10200 | inactive | 0.265 (inactive) |
| NC(=O)c1ccccc1 | -0.185 h (inactive) | 0% (inactive) | 1 (inactive) | 0.988 (inactive) | 1.76 | 9430 | 9540 | inactive | 0.385 (inactive) |
| COC(=O)C(C)(N)Cc1ccc(O)cc1 (stereo not drawn) | -0.015 h (inactive) | -3% (inactive) | 1 (inactive) | 1.04 (inactive) | 1.45 | 10900 | 10400 | inactive | 0.39 (inactive) |
| COc1ccc2c(c1)c(CC(=O)O)c(C)n2Cc1ccc(Cl)cc1 | 0 h (inactive) | 0% (inactive) | 1 (inactive) | 0.957 (inactive) | 1.52 | 8600 | 8990 | inactive | 2.23 (active) |
| NC1CCN(O)C1=O (stereo not drawn) | 0.11 h (inactive) | 0% (inactive) | 1 (inactive) | 0.997 (inactive) | 1.98 | 10200 | 10200 | inactive | 0.075 (inactive) |
| O=[N+]([O-])c1ccc(CSc2ncnc3c2ncn3[C@@H]2O[C@H](CO)[C@H](O)C2O)cc1 (stereo partly drawn) | -0.085 h (inactive) | -4% (inactive) | 0.9 (inactive) | 1.12 (inactive) | 0.942 | 10500 | 9340 | inactive | 1.67 (inactive) |
| Cc1ccccc1/C=C/C1=NCCN1 | -0.13 h (inactive) | -5% (inactive) | 1 (inactive) | 1.01 (inactive) | 0.996 | 7710 | 7640 | inactive | -1.06 (inactive) |
| COc1ccccc1CNCCCCCCNCCCCCCCCNCCCCCCNCc1ccccc1OC | 0.295 h (inactive) | 11% (inactive) | 1 (inactive) | 1.1 (inactive) | 0.839 | 8650 | 7890 | inactive | -1.19 (inactive) |
| Cc1cc(NC(=O)Nc2ccc3c(ccn3C)c2)sn1 | -0.055 h (inactive) | -1% (inactive) | 0.9 (inactive) | 1.07 (inactive) | 1.78 | 9080 | 8470 | inactive | 0.19 (inactive) |
| Nc1ncnc2c1ncn2C1CCCC1 | 0.035 h (inactive) | -6% (inactive) | 0.9 (inactive) | 1.02 (inactive) | 2.13 | 10400 | 10200 | inactive | -0.07 (inactive) |
| Fc1ccc(C(OCCCc2cnc[nH]2)c2ccc(F)cc2)cc1 | 0.11 h (inactive) | -1% (inactive) | 1 (inactive) | 0.951 (inactive) | 0.647 | 8620 | 9060 | inactive | -1.19 (inactive) |
| COc1cc(CC(=O)O)ccc1O | 0.03 h (inactive) | 1% (inactive) | 1 (inactive) | 1.05 (inactive) | 0.734 | 10100 | 9570 | inactive | 0.08 (inactive) |
| Cc1cccc(C)c1OCC(N)C(C)C (stereo not drawn) | -0.08 h (inactive) | -3% (inactive) | 1 (inactive) | 1.09 (inactive) | 0.766 | 11200 | 10300 | inactive | -0.425 (inactive) |
| O=C(O)Cc1c[nH]c2ccc(O)cc12 | -0.095 h (inactive) | -2% (inactive) | 1 (inactive) | 1.08 (inactive) | 0.669 | 9930 | 9210 | inactive | 0.08 (inactive) |
| C[C@H](Cc1ccccc1)Nc1ncnc2c1ncn2[C@@H]1O[C@H](CO)[C@H](O)C1O (stereo partly drawn) | -0.12 h (inactive) | -8% (inactive) | 1 (inactive) | 1.08 (inactive) | 0.57 | 9860 | 9130 | inactive | 1.45 (inactive) |
| Nc1nc(Cl)nc2c1ncn2[C@@H]1O[C@H](COP(=O)(O)OP(=O)(O)OP(=O)(O)O)[C@H](O)C1O (stereo partly drawn) | -0.055 h (inactive) | 37% (active) | 1 (inactive) | 1.14 (inactive) | 1.19 | 2920 | 2560 | inactive | 0.235 (inactive) |
| NC(C(=O)N[C@@H]1C(=O)N2C(C(=O)O)=C(Cl)CS[C@H]12)c1ccccc1 (stereo partly drawn) | 0.03 h (inactive) | 0% (inactive) | 1 (inactive) | 1.02 (inactive) | 2.15 | 10500 | 10300 | inactive | 0.38 (inactive) |
| NC(=O)C1=CN(C2OC(COP(=O)(O)OP(=O)(O)OC[C@H]3O[C@@H](n4cnc5c(N)ncnc54)C(OP(=O)(O)O)[C@H]3O)C(O)C2O)C=CC1 (stereo partly drawn) | -0.03 h (inactive) | -4% (inactive) | 1 (inactive) | 1.07 (inactive) | 1.18 | 9810 | 9130 | inactive | 1.12 (inactive) |
